Test systems include DU-145 prostate; K-562 leukemia; MDA-MB-231 breast; RXF 393 renal; SF-268 CNS; SF-295 CNS; SF-539 CNS; UACC-257 melanoma; M14 melanoma.
Holding throughout (experiment): NCI-60 one-dose screen, 48 h (100 = growth as untreated, 0 = no growth, -100 = all killed)
Common to all, as to conditions: 10 µM

Data on 24 compounds can be found in PubChem BioAssay (NCI).

Molecules are shown by their SMILES. About 83,000 compounds went through this panel and 20% of them were active in at least one assay; those are over-represented in the sample as a whole.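 Step 1: grow cells in 96-well plates. Step 2: add test compound at a single concentration. Step 3: incubate 48 h. Step 4: record percent growth.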 Values without a mark were called inactive. The source made the active and inactive calls. The calls were made as follows: active = growth percent below 10; inactive = the rest.

For `N#CC1C=Cc2c(ccc3ccccc23)N1C(=O)c1ccccc1` (centres undefined), the growth with DU-145 prostate was -2.67% (active); with K-562 leukemia, 17.2%; in the assay with MDA-MB-231 breast, 24.4%; in the assay with RXF 393 renal, 5.17% (active); in the assay on SF-268 CNS, 27.2%; in the assay on SF-295 CNS, -19.4% (active). For the same compound, the results for the growth in the assay on SF-539 CNS, in the assay on UACC-257 melanoma and in the assay on M14 melanoma were -7% (active), 70.3% and 7.78% (active), respectively.
In the case of `O=[N+]([O-])c1ccc(-c2nc(-c3ccccc3)c(-c3ccccc3)n2-c2ccccc2)cc1`, the growth was 49.4% with DU-145 prostate; -25% (active) in the assay with K-562 leukemia; 14.3% in the assay with MDA-MB-231 breast; 73.9% in the assay with RXF 393 renal; 65.8% in the assay on SF-268 CNS; 16.6% with SF-295 CNS. Also, the growth in the assay on SF-539 CNS is 57.8%; with UACC-257 melanoma, 57.4%; in the assay with M14 melanoma, 49.6%.
For the compound `COc1cc(OC)cc(-c2n/c(=C\c3c(O)[nH]c4ccc(OC)cc34)cc3c2=Nc2ccccc2-3)c1`, the growth in the assay on DU-145 prostate is 3.54% (active); with K-562 leukemia, -9.91% (active); in the assay with MDA-MB-231 breast, 3.25% (active); in the assay on RXF 393 renal it was 79.7%; in the assay with SF-268 CNS, 73.6%; in the assay with SF-295 CNS, 98.4%. For the same compound, the values for the growth with SF-539 CNS, in the assay with UACC-257 melanoma and in the assay with M14 melanoma were 108%, 115% and 21.4%, respectively.
`C=CCn1ccc(=O)nc1SC`: the growth in the assay with DU-145 prostate is 117%; in the assay with K-562 leukemia, 103%; in the assay with MDA-MB-231 breast, 109%; in the assay with RXF 393 renal, 129%; in the assay on SF-268 CNS it was 108%; in the assay with SF-295 CNS it was 107%. Further, the growth was 105% with SF-539 CNS, 102% with UACC-257 melanoma and 104% in the assay on M14 melanoma.
For `O=C(Nc1cccc([N+](=O)[O-])c1)NN1CCCCCC1`, the growth was 94.7% with DU-145 prostate; 84.1% with K-562 leukemia; 77.7% in the assay on MDA-MB-231 breast; 113% in the assay with RXF 393 renal; 98.1% in the assay on SF-268 CNS; 94% in the assay on SF-295 CNS. Also, the figures for the growth in the assay on SF-539 CNS, with UACC-257 melanoma and with M14 melanoma were 86.9%, 105% and 110%, respectively.
As to `CCOC(=O)c1c(O)c2cc(-c3ccccc3)nc(OCC)c2c(=O)n1C`, the growth is 107% in the assay with DU-145 prostate; 97.1% in the assay on K-562 leukemia; 95.9% with MDA-MB-231 breast; -0.249% (active) in the assay with RXF 393 renal; 94.3% with SF-268 CNS; 95.6% in the assay with SF-295 CNS. Besides, the growth in the assay on SF-539 CNS was 94.6%; with UACC-257 melanoma, 54.9%; in the assay with M14 melanoma, 87.8%.
For `O=C(/C=C/c1nnc2n(Cc3ccccc3)c(=O)c3c4c(sc3n12)CCCC4)c1ccccc1`, the growth with DU-145 prostate is 121%; in the assay on K-562 leukemia, 5.09% (active); in the assay with MDA-MB-231 breast it was 106%; in the assay with RXF 393 renal, 98.3%; in the assay with SF-268 CNS, 75.5%; in the assay with SF-295 CNS, 40.4%. Moreover, the growth with SF-539 CNS was 99.6%; in the assay with UACC-257 melanoma, 86.5%; in the assay with M14 melanoma it was 92.7%.
`Cc1ccc2nc3[nH]c(=O)[nH]c(=O)c3c(N)c2c1`: the growth is 77.2% with DU-145 prostate; 96.2% in the assay with K-562 leukemia; 95.8% with MDA-MB-231 breast; 77.7% with RXF 393 renal; 88.5% in the assay with SF-268 CNS; 90.9% in the assay with SF-295 CNS. In addition, the figures for the growth in the assay with SF-539 CNS, with UACC-257 melanoma and with M14 melanoma were 92.3%, 88.9% and 96%, respectively.
As to `CCOc1nc(-c2ccccc2)cc2c(O)c(C(=O)N/N=C/c3ccc(OC)cc3)[nH]c(=O)c12`, the growth with DU-145 prostate is 122%; in the assay with K-562 leukemia it was 74.4%; in the assay on MDA-MB-231 breast, 126%; in the assay on RXF 393 renal, 6.86% (active); in the assay with SF-268 CNS, 112%; in the assay with SF-295 CNS, 91%. Moreover, the results for the growth in the assay with SF-539 CNS, in the assay with UACC-257 melanoma and in the assay on M14 melanoma were 93.2%, 130% and 110%, respectively.
Consider `CCN(CC)CCCOC(=O)Nc1ccccc1Cl`, for which the growth in the assay on DU-145 prostate was 105%; in the assay with K-562 leukemia, 99.6%; in the assay with MDA-MB-231 breast, 110%; in the assay with RXF 393 renal, 109%; in the assay with SF-268 CNS, 111%; with SF-295 CNS it was 113%. Moreover, the growth was 94.7% in the assay with SF-539 CNS, 111% with UACC-257 melanoma and 107% with M14 melanoma.
On to `C[C@]12CC[C@H]3[C@@H](CCC4=CC(=O)CC[C@@]43C)[C@@H]1CC[C@@H]2c1csc(N)n1`, for which the growth is 78.2% in the assay on DU-145 prostate; 26% in the assay with K-562 leukemia; 66.8% in the assay with MDA-MB-231 breast; 76.8% in the assay on RXF 393 renal; 89.6% in the assay with SF-268 CNS; 50.3% in the assay with SF-295 CNS. Moreover, the results for the growth in the assay on SF-539 CNS, in the assay with UACC-257 melanoma and in the assay on M14 melanoma were 81%, 49.6% and 61%, respectively.
As to `COc1ccc(NC(=O)CCn2cnc3c(cc(-c4ccccc4)n3-c3ccccc3)c2=O)cc1`, the growth was 97.1% with DU-145 prostate; 90.6% in the assay on K-562 leukemia; 64.4% in the assay with RXF 393 renal; 24.5% in the assay on SF-268 CNS; 81.5% in the assay on SF-295 CNS; 47.3% with SF-539 CNS. Further, the growth with UACC-257 melanoma is 13%; with M14 melanoma it was 91.1%.
Consider `O=C(NNC(=O)c1ccncc1)Nc1ccc([N+](=O)[O-])cc1`, for which the growth is 105% in the assay on DU-145 prostate; 75.8% in the assay with K-562 leukemia; 109% in the assay on MDA-MB-231 breast; 124% with RXF 393 renal; 106% with SF-268 CNS; 99.1% in the assay with SF-295 CNS. For the same compound, the growth with SF-539 CNS is 94%; in the assay on UACC-257 melanoma, 116%; in the assay with M14 melanoma it was 116%.
Consider `Cn1c(N)c(N=Cc2ccccc2)c(=O)n(C)c1=O`, for which the growth is 124% in the assay on DU-145 prostate; 95.8% in the assay with K-562 leukemia; 98.8% with MDA-MB-231 breast; 121% in the assay with RXF 393 renal; 110% in the assay with SF-268 CNS; 124% in the assay on SF-295 CNS. In addition, the growth in the assay on SF-539 CNS is 119%; in the assay with UACC-257 melanoma it was 108%; in the assay with M14 melanoma it was 98.7%.
On to `Cn1cnc([N+](=O)[O-])c1Sc1nnc(-c2ccccc2)c(-c2ccccc2)n1`, for which the growth was 81.9% with DU-145 prostate; 51% in the assay with K-562 leukemia; 102% in the assay on MDA-MB-231 breast; 85.1% in the assay on SF-268 CNS; 87.7% in the assay on SF-295 CNS; 111% in the assay with SF-539 CNS. In addition, the growth with UACC-257 melanoma is 79.9%; in the assay on M14 melanoma, 76.9%.
As for `CC1(C)CC(OCCCC[P+](c2ccccc2)(c2ccccc2)c2ccccc2)CC(C)(C)N1O`, the growth in the assay on DU-145 prostate was 5.39% (active); in the assay on K-562 leukemia, -53.4% (active); in the assay with MDA-MB-231 breast, -25.7% (active); with RXF 393 renal it was -38.1% (active); with SF-268 CNS, 3.46% (active); with SF-295 CNS, -56% (active). For the same compound, the values for the growth in the assay on SF-539 CNS, in the assay on UACC-257 melanoma and with M14 melanoma were 12%, -40.6% (active) and 8.8% (active), respectively.
As to `CCSc1nc2c([nH]1)c(=O)n(C)c(=S)n2C`, the growth in the assay on DU-145 prostate is 112%; in the assay on K-562 leukemia, 115%; in the assay on MDA-MB-231 breast, 116%; in the assay on RXF 393 renal, 117%; in the assay with SF-268 CNS, 106%; with SF-295 CNS, 114%. The values for the growth in the assay with SF-539 CNS, in the assay on UACC-257 melanoma and in the assay with M14 melanoma were 97.9%, 108% and 109%, respectively.
Take `CCOC(=O)c1cc2c(n1Cc1cc(OC)cc(OC)c1)-c1oncc1CC2`: the growth was 13.8% with DU-145 prostate; 16.7% in the assay on K-562 leukemia; 30.4% in the assay on MDA-MB-231 breast; 18.7% in the assay with RXF 393 renal; 50.5% with SF-268 CNS; -4.53% (active) in the assay with SF-295 CNS. The growth in the assay on SF-539 CNS was -7.41% (active); in the assay with UACC-257 melanoma it was 60.5%; in the assay on M14 melanoma, 1.54% (active).
With `COc1cc(/C=C/C(=O)c2cc(-c3ccc(C(F)(F)F)cc3)ccc2O)cc(OC)c1OC`, the growth in the assay with DU-145 prostate was 81%; with K-562 leukemia it was 41%; in the assay on MDA-MB-231 breast, 61.3%; in the assay with RXF 393 renal it was 61%; in the assay with SF-268 CNS, 76.2%; with SF-295 CNS it was 78.1%. Besides, the growth with SF-539 CNS is 92.3%; in the assay on UACC-257 melanoma, 82.5%; with M14 melanoma, 81.8%.
As to `COc1c(C)c(C)c(OC)c2c1[nH]c(=O)c1c3cccnc3cn21`, the growth was 111% with DU-145 prostate; 102% in the assay with K-562 leukemia; 86.1% in the assay with MDA-MB-231 breast; 116% in the assay on RXF 393 renal; 112% in the assay on SF-268 CNS; 119% in the assay with SF-295 CNS. Besides, the growth in the assay with SF-539 CNS is 103%; in the assay on UACC-257 melanoma it was 126%; with M14 melanoma, 103%.
In the case of `COc1cc(Cn2c(-c3ccccc3)cc3c2-c2oncc2CC3)cc(OC)c1`, the growth was 0.266% (active) in the assay on DU-145 prostate; 9.87% (active) in the assay with K-562 leukemia; 5.37% (active) in the assay with MDA-MB-231 breast; 33.7% in the assay on RXF 393 renal; 30.6% in the assay with SF-268 CNS; -1.16% (active) in the assay with SF-295 CNS. For the same compound, the growth is -11.9% (active) in the assay on SF-539 CNS, 55.4% with UACC-257 melanoma and 0.789% (active) in the assay with M14 melanoma.
With `CC(=O)Nc1nc(C)c(C(=O)N/N=C/c2cccn2C)s1`, the growth in the assay with DU-145 prostate is 106%; in the assay on K-562 leukemia it was 54.3%; in the assay on MDA-MB-231 breast, 102%; in the assay with RXF 393 renal, 119%; in the assay with SF-268 CNS, 95.9%; in the assay with SF-295 CNS, 114%. Also, the growth was 103% with SF-539 CNS, 120% with UACC-257 melanoma and 115% in the assay with M14 melanoma.
Take `Cc1ccc(NS(=O)(=O)c2ccccc2)c(NS(=O)(=O)c2ccccc2)c1`: the growth with DU-145 prostate is 92.8%; in the assay on K-562 leukemia it was 108%; in the assay with MDA-MB-231 breast, 103%; in the assay on RXF 393 renal, 130%; in the assay with SF-268 CNS it was 102%; in the assay on SF-295 CNS it was 104%. The growth was 110% in the assay on SF-539 CNS, 107% in the assay on UACC-257 melanoma and 102% in the assay with M14 melanoma.
Consider `CCOC(=O)c1cc2c(n1Cc1cccc(OC)c1)-c1oncc1CC2`, for which the growth in the assay on DU-145 prostate was 48.4%; in the assay with K-562 leukemia, 18.5%; in the assay with MDA-MB-231 breast, 52.7%; with RXF 393 renal, 11.2%; in the assay with SF-268 CNS, 44.8%; in the assay with SF-295 CNS, 3.54% (active). The values for the growth with SF-539 CNS, in the assay with UACC-257 melanoma and in the assay on M14 melanoma were 15.8%, 43.6% and 16.8%, respectively.
